Sm TGR block: qHTS Assay for the Inhibitors of Schistosoma Mansoni Peroxiredoxins. purified TGR, DTNB reduction, TNB absorbance 405 nm. Potency, µM (doses to about 114 µM), for inactives: top-dose activity change, negative = inhibition, actives largely listed as inhibitors. 360,000 compounds, 3% hits. AID 485364, 2010; also: potency is read from the fitted curve at half-maximal effect; % is scaled to controls: 0 for no effect and ±100 for the full control effect; nearly all actives have a fitted effect of over 60% in size
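TGR 20 nM + NADPH 100 uM (dispensed conc.), cpd preinc 15 min RT; start with NADPH (500 uM addition) then DTNB (15 mM addition). Kinetic TNB absorbance, 405 nm filter. Four-parameter Hill fit across titration.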
Shiga toxin inh: A qHTS for Small Molecule Inhibitors of Shiga Toxin; Vero cells, Shiga toxin protein synthesis inhibition reporter; 290,000 compounds, 9.2% hits; inhibition, % at 38.7 µM; AID 2315, 2010; in the data active = inhibition mostly above about 28%, no sharp cut-off; inactive = mostly below about 43%; also: 0% is about no effect
Pf growth 96h: Primary qHTS for delayed death inhibitors of the malarial parasite plastid, 96 hour incubation. Potency, µM (titrated, usually from 28.7 µM), inactives show top-dose activity change, negative = inhibition, hits mostly inhibitors. 320,000 compounds, 6.9% hits. P. falciparum luciferase reporter growth, 96 h; also: potency is read from the fitted curve at half-maximal effect; % is scaled to controls: 0 for no effect and ±100 for the full control effect
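Delayed-death screen, second-generation endpoint: infected erythrocytes, 2% hematocrit, 0.05% parasitemia final; 96 hours at 37 C, 5% CO2; luciferase detection reagent; luminescence decrease equals reduced growth.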
Cycloheximide cs: Cycloheximide Counterscreen for Small Molecule Inhibitors of Shiga Toxin; cell reporter, cycloheximide protein synthesis inhibition counterscreen; max response, %; 300,000 compounds, 12% hits; in the data active = max response mostly above about 13%, no sharp cut-off; inactive = mostly below about 14%; also: read at 38.3 µM for the half of the compounds with a filed dose; 0% is about no effect
Pf growth 48h: Primary qHTS for delayed death inhibitors of the malarial parasite plastid, 48 hour incubation; 310,000 compounds, 5.9% hits; AID 504832, 2011; P. falciparum luciferase growth in erythrocytes, 48 h; Potency, µM (series often up to 28.7 µM), for the others: at the top dose activity change, negative = inhibition, most hits filed as inhibitors; also: potency is read from the fitted curve at half-maximal effect; % is scaled to controls: 0 for no effect and ±100 for the full control effect
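Luciferase-expressing P. falciparum in infected erythrocytes (2% hematocrit, 0.1% parasitemia final) in RPMI 1640/0.5% Albumax were exposed to compound for 48 hours at 37 C, 5% CO2; growth read as luminescence.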
NS1 inh: qHTS Assay for Inhibitors of Influenza NS1 Protein Function; Potency, µM (highest dose often 46.1 µM), inactives show top-dose activity, positive = more growth; 270,000 compounds, 0.4% hits; AID 2326, 2010; calls by dose curve; also: potency is read from the fitted curve at half-maximal effect; actives are rising curves; nearly all actives have a fitted effect of over 50% in size
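OD600 was taken as the measure of yeast growth restored by compound in an NS1-expressing S. cerevisiae strain. Cells had been washed out of glucose medium and diluted 1:100 into galactose -URA medium, pH 6.0.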
* = called active by the depositor; i = inactive; u = inconclusive; x = no result shown; [ ] = remark or other dose. This is a sample that favours compounds with a hit; in the whole collection about 21% have one here. Unless noted, calls follow the shape of the dose curve; as a rule, active = well fitted curve in the direction sought with a large enough effect; inconclusive = small, poorly fitted or top-dose-only effect, or another doubt; inactive = no such curve, though single readings can be large; an effect the other way counts as inactive or inconclusive.

SMILES	Sm TGR block	Shiga toxin inh	Pf growth 96h	Cycloheximide cs	Pf growth 48h	NS1 inh
Cc1ccccc1OC(=O)CSc1nnc(-c2ccc3c(c2)OCO3)o1	0%	x	x	x	x	x
O=c1c(-c2ccc(O)cc2)coc2cc(OC3OC(CO)C(O)C(O)C3O)cc(O)c12 (stereo not drawn)	-9%	68*	35%	22*	39%	2%
CCOC(=O)c1[nH]c(C)c(CN(CCc2ccccc2)C(=O)CCC(=O)O)c1C	7%	-17	4.1µM*	-2	-35%	16%
C=CCc1cc(OC)ccc1OCCOCCN1CCc2ccccc2C1	-3%	-6	13µM*	-2	37%[5.75 µM]	x
CCOC(=O)c1cc(-c2ccccc2)n(-c2cccc(C(=O)Nc3ccc(OC)cc3)c2)c1C	5%	x	x	x	x	x
COc1ccc(/C=N/n2c(-c3ccco3)nc3ccccc3c2=O)cc1	-3%	45*	u	28	-27%	-1%
O=C(NNC(=S)Nc1ccccc1Cl)c1ccncc1	13%	80	72%	15*	67%	6%
NC(C(=O)O)C(c1ccccc1)C(F)F (stereo not drawn)	56µM*	14	60%	4	13%	1%
Cc1csc(NC(=O)c2ccc(Cl)cc2[N+](=O)[O-])n1	-16%	128*	-30%	46*	i	x
Fc1ccc(-c2csc3[n+]2CCS3)cc1	-8%	-4	4.1µM*	1	10µM*	-7%
Cc1ccc2onc(CNC(=O)N3CCN(c4cc(Cl)ccc4C)CC3)c2c1	-1%	x	x	x	x	x
CCOC(=O)c1ccc(N2Cc3ccccc3C2=NC(=O)c2ccncc2)cc1	-5%	58*	u	28*	u	x
COc1ccc(CCNC(=O)C(=O)NCC(c2ccco2)S(=O)(=O)c2ccc(C)cc2)cc1 (stereo not drawn)	-25%	x	x	x	x	x
NC(=O)N/N=C\c1cc(Br)ccc1O	-13%	-8	17%	2	-15%	4%
O=c1cc(-c2ccccc2)cc(-c2ccccc2)n1O	2%	x	u	x	13µM*	x
Fc1ccc(/C=N/N2CCOCC2)c(F)c1	11%	38	-3%	21*	-4%	x
O=C(NCCOc1ccccc1F)C1CCC(=O)N(CCc2cccc(F)c2)C1 (stereo not drawn)	-14%	8	15µM*	2	u	-25%
CCc1ccccc1-n1nnc(-c2nsc(NC(=O)c3ccc(C)c(C)c3)n2)c1C	6%	x	x	x	x	x
CCCCCOc1ccc(C(O)C(CN2CCOCC2)c2ccccc2)cc1 (stereo not drawn)	-14%	-3	-4%	-1	2.6µM*	-27%
COc1cccc(NC(=O)c2ccc3c(c2)C(=O)N(CC2CCCO2)C3=O)c1 (stereo not drawn)	-13%	40	65%	30*	24%	-9%
COc1ccc(/C=C/C(=O)NC(C)C)cc1Br	4%	4	u	13*	u	-6%
COc1ccc(OCC(=O)N/N=C(/C)Cc2ccccc2)cc1	6%	-3	u	-2	32%	-2%
OCCNc1nc(Nc2ccccc2)nc(Nc2ccccc2)n1	1%	-15	26%	-1	-4%	1%
O=S(=O)(NCCc1csc2nc(-c3ccc(Cl)cc3)nn12)c1cccs1	5%	x	x	x	x	x
O=S(=O)(N/N=C/c1ccc(N2CCOCC2)cc1)c1ccccc1	35µM*	25	u	9	u	x
COc1ccc(-n2c(=O)c3c(c4cc(OC)ccc4n3C)n(CC(=O)NCC3CCCO3)c2=O)cc1 (stereo not drawn)	-1%	x	x	x	x	x
COC(=O)C(NS(=O)(=O)c1ccc(N2CCCC2=O)cc1)c1ccccc1 (stereo not drawn)	0%	-29	u	14	12%	-2%
